This is a sample that favours compounds with a hit; in the whole collection about 6.1% have one here.
MMP13 inh – MMP13 (human) collagenase inhibition; P45452; MMP-13 fTHP FRET cleavage, Mca fluorescence; inhibition, % at 4 µM; 0.07% of 65,000 active; AID 570;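 active = inhibition above the mean of compound-free control plate wells plus 3 SD, cut at about 14% in these data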
M1 agonist – agonists of M1 muscarinic receptor | B-score at 10 µM | 3% of 64,000 active | CHO-M1 cells, Fluo-4 calcium fluorescence, agonist mode; stronger effect = higher value;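 active = fluorescence rise, raw or as B-score row- and column-corrected plate score, outside the 99.7% band of its plate's samples, either direction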
M1 antagonist – M1 muscarinic receptor (rat) antagonism; P08482; CHO-M1 cells, Fluo-4 calcium, ACh EC80 antagonist mode; stronger effect = lower value; B-score at 10 µM; 3.4% of 64,000 active;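 active = calcium fluorescence response, raw or row-and-column corrected B-score, differing from the plate sample mean either way at a set confidence level, mostly lower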
MKP-1 inh – human dual specificity phosphatase 1 inhibition | P28562 | recombinant MKP-1, OMFP hydrolysis fluorescence | inhibition, %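 (compounds tested at a single concentration somewhere between 10 and 100 µM)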 | 0.15% of 65,000 active | AID 374;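 active = inhibition above about 50%, limit read from the data; inconclusive = inhibition over screen mean plus 3 SD, below that limit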
Cdc25B block – human M-phase inducer phosphatase 2 inhibition; recombinant Cdc25B, OMFP fluorescence Ex485/Em525; inhibition, %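 (compounds tested at 10 µM final in the well)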; 0.1% of 65,000 active; AID 368; in the data active = inhibition above about 50%
Hsp90 block – displaces geldanamycin probe from tumor Hsp90. P07900. inhibition, % at 30 µM. AID 429. 0.35% of 64,000 active. NCI-N417 lysate Hsp90, Cy3B-geldanamycin FP displacement;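 active = inhibition above 50%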
M1 ag confirm – confirmation of rat M1 muscarinic receptor agonists. 19% of 1,700 active. CHO-M1 cells, Fluo-4 calcium fluorescence, agonist mode; actives lie on both sides. fluorescence change (max-min) at 10 µM. shares compounds with M1 agonist;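 active = fluorescence change differs from the solvent-only DMSO control mean at a set confidence level in both duplicate runs; inconclusive = differs from solvent-only control mean in just one of two runs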;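 note: an EC20 dose of acetylcholine follows compound addition during the same imaging run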
M4 agonist ctr – rat M4 muscarinic agonism, M1 counter-screen. shares compounds with M1 agonist. CHO M4/Gqi5 cells, Fluo-4 calcium fluorescence, agonist mode; actives lie on both sides. fluorescence change (max-min) at 10 µM. 9% of 1,700 active. AID 1741;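 active = fluorescence change differing from the plate's solvent-only control wells at 99.7% confidence in both duplicates, whether higher or lower; inconclusive = differs from solvent controls in only one of two duplicates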
Target sequence (P08485 whole entry, looked up): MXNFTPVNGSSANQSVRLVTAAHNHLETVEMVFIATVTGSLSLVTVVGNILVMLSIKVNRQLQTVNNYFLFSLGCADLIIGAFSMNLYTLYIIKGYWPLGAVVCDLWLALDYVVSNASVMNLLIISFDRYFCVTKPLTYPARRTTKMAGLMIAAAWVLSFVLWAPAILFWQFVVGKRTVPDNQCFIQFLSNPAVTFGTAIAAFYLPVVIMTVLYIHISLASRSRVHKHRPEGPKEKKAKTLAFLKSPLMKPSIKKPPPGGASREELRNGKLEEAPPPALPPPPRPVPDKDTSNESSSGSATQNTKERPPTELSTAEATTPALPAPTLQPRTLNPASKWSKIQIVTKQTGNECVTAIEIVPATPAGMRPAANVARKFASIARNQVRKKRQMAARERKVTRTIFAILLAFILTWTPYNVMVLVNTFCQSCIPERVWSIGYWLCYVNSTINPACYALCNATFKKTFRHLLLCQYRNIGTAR
Hits are given with their value; - = inactive; ? = inconclusive; . = no result shown.

SMILES | MMP13 inh | M1 agonist | M1 antagonist | MKP-1 inh | Cdc25B block | Hsp90 block | M1 ag confirm | M4 agonist ctr
Cc1ccc(S(=O)(=O)c2cc3c(=O)n4ccccc4nc3n(Cc3ccco3)c2=N)cc1 | - | -2.4 | - | - | - | - | - | -
Cc1ccccc1-n1c(=O)cc(N2CCC3(CC2)OCCO3)[nH]c1=O | - | - | - | - | - | - | . | .
CNC(=O)c1ccc(-c2sc3nc(N4CCOCC4)c4c(c3c2N)CCCC4)o1 | - | 5.83 | - | - | - | - | - | -68.9
CCOC(=O)C1CCN(c2nc3ccccc3nc2C(C#N)C(=O)OC(C)C)CC1 (configuration not stated) | - | 27.8 | - | - | - | - | - | -
Cc1cc(N2CCN(c3ccccc3)CC2)n2c(n1)nc1ccccc12 | - | 7.49 | - | - | - | - | -31.7 | -
O=C(Nc1cccc(-c2cnc3ccccc3n2)c1)c1ccco1 | - | 4.3 | - | - | - | - | ? | -
CCOC(=O)c1ccc(-n2c(C)nc3ccccc3c2=O)cc1 | - | - | - | - | - | - | . | .
CC(C)C[C@H](N)CSSC[C@@H](N)CC(C)C | . | . | . | . | . | - | . | .
CCC(=NC(C)c1ccccc1)c1c(O)n(C)c(=O)n(C)c1=O (configuration not stated) | - | 3.84 | - | - | - | - | - | -
Cc1noc(C)c1C(=O)N1CCN(c2ncccn2)CC1 | - | - | - | - | - | - | . | .
CCOC(=O)C1CCN(c2nc3ccccc3nc2C(C#N)C(=O)OC(C)COC)CC1 (configuration not stated) | - | 6.21 | - | - | - | - | ? | -
Cc1noc(C)c1COc1ccc(C(=O)OC(C)C(=O)Nc2ccc(N3CCOCC3)cc2)cc1 (configuration not stated) | - | - | - | ? | - | - | . | .
CC1(C)Cc2c(C#N)c(SCC(=O)c3ccccc3)nc(N3CCOCC3)c2CO1 | - | 6.71 | - | - | - | - | - | ?
COC(=O)C1=C(C(=O)c2ccc(C)cc2)C(c2ccc(OC)c(OC)c2)n2nnnc2N1 (configuration not stated) | - | - | - | - | - | - | . | .
c1ccc(C2(c3ccccc3)OCC(Cn3cncn3)O2)cc1 (configuration not stated) | - | - | - | - | - | - | . | .
CCCCN1CCc2c([nH]c3ccc(C)cc23)C1=O | - | 3.52 | - | - | - | - | - | ?
CN1CCN(c2nc(-c3cccs3)cc(C(F)(F)F)n2)CC1 | - | 3.1 | -18 | - | - | . | ? | ?
Cc1cccn2c(=O)c3cc(C(=O)NCc4ccco4)c(=N)n(CCc4ccccc4)c3nc12 | - | 5.3 | -6.2 | - | - | - | - | -
Cc1cccc(C)c1NC(=O)CS(=O)CC(=O)NC1CCCc2ccccc21 (configuration not stated) | - | - | - | - | - | - | . | .
COc1ccc(-n2nnnc2SCC(=O)N2CCOCC2)cc1 | - | - | - | - | - | - | . | .
CCOC(=O)C1CCN(c2nc3ccccc3nc2C(C#N)C(=O)OCCOC)CC1 (configuration not stated) | - | 6.21 | - | - | - | - | - | -
Cc1ccc(CC2CC(=O)N(c3ccncc3)C2=O)cc1 (configuration not stated) | - | - | - | - | - | - | . | .
CCOC(=O)C1CCN(C(c2cc3ccc(C)c(C)c3[nH]c2=O)c2nnnn2C2CCCCC2)CC1 (configuration not stated) | - | - | - | - | - | - | . | .
C=CCn1c(=O)/c(=C/c2cc(OC)c(OC)c(OC)c2)s/c1=C(/C#N)c1nc2ccccc2n1C | - | 77 | - | - | - | . | ? | -
CSc1ccc(C2C(C#N)=C(N)Oc3c2ccc(=O)c2c(C)oc(C)c32)cc1 (configuration not stated) | - | 7.17 | - | - | - | - | - | -
SMILES | MMP13 inh | M1 agonist | M1 antagonist | MKP-1 inh | Cdc25B block | Hsp90 block | M1 ag confirm | M4 agonist ctr
CN1CCN(/C=C2\SC(=S)NC2=O)CC1 | - | - | - | - | - | - | . | .
COc1ccc(N2CCN(C(=O)CSc3nnnn3-c3ccc4c(c3)OCCO4)CC2)cc1 | - | -3.03 | - | - | - | - | - | ?
Cc1ccc(C(=O)Nc2ccc(S(=O)(=O)N3CCN(C)CC3)cc2)o1 | - | - | - | - | - | . | . | .
COCC(=O)/C=C1\Sc2ccccc2N1C | - | - | - | - | - | - | . | .
O=C(c1cc2nc(-c3ccccc3)cc(C(F)(F)F)n2n1)N1CCCC1 | - | - | - | - | - | - | . | .
CCOCCCn1c(=NC(=O)c2cccnc2)c(C(=O)OCC)cc2c(=O)n3ccccc3nc21 | - | - | - | - | - | - | . | .
COc1cc(C(=O)O)cc(Br)c1OC1CCCC1 | - | - | - | - | - | - | . | .
CCC(C)Nc1nc2c(c(=O)n(C)c(=O)n2C)n1Cc1ccc(Cl)cc1 (configuration not stated) | - | - | - | - | - | - | . | .
O=C(Nc1ncnc2c1ncn2C1OC(COC(=O)c2ccccc2)C(F)C1O)c1ccccc1 (configuration not stated) | - | 2.57 | - | - | - | - | - | -
O=C(c1cc2nc(-c3ccco3)cc(C(F)(F)F)n2n1)N1CCN(c2ccccn2)CC1 | - | 2.5 | - | - | - | - | ? | -
Cc1cccc(NC(=O)c2sc3nc(-c4ccccc4)cn3c2C)n1 | - | 2.39 | - | - | - | - | ? | -
CC1CCCCN1C(=O)Cn1c(=O)n(CCC(=O)NCc2ccco2)c(=O)c2sccc21 (configuration not stated) | - | - | - | - | - | - | . | .
O=C1CCCC(O)=C1C1C2=C(CCCC2=O)Oc2ccccc21 (configuration not stated) | - | - | - | - | - | - | . | .
CCCCn1c(=NC(=O)c2cccnc2)c(C(=O)OCC)cc2c(=O)n3ccccc3nc21 | - | 8.84 | - | . | . | . | -33.5 | ?
CCCCCCCCS(=O)(=O)Nc1cc(OC)cc2cccnc12 | . | . | . | . | . | - | . | .
O=C(CCn1nc(-c2ccccc2)ccc1=O)N1CCN(c2ccccn2)CC1 | - | 3.92 | - | - | - | - | - | -
CN(C)c1ccc2c(c1)OC(N)=C(C#N)C2c1cccc(F)c1 (configuration not stated) | - | 20 | -3.4 | - | - | - | 163 | 120
CC1CCN(c2nc(-c3ccco3)c3c(c2C#N)CC(C)(C)OC3)CC1 | - | 4.51 | - | - | - | - | - | -
Cc1nc2ncnn2c(C)c1CCC(=O)NCCCN1CCN(c2cccc(Cl)c2)CC1 | - | 2.6 | - | - | - | - | ? | -

Screens as filed in PubChem BioAssay.
